From PubChem BioAssay AID1461 (National Center for Advancing Translational Sciences (NCATS), 2008)
About 2,300 (1%) of roughly 220,000 compounds were called active. Entries that show only a call come without a potency. Another 6% or so got no clear call; they are omitted. Calls come from the whole dose curve; as a rule, active = well fitted inhibition curve with a large enough effect; inconclusive = small, poorly fitted or top-dose-only effect, or effect the other way; inactive = no such curve, though single readings can be large or run the other way. For the sample, actives were picked, then their nearest neighbours and some compounds at random.

molecular target: Neuropeptide S receptor (Homo sapiens) (UniProt Q6W5P4); test: qHTS Assay for Antagonists of the Neuropeptide S Receptor: cAMP Signal Transduction; settings: CHO-NPSR cells, cAMP TR-FRET, antagonist mode; series mostly up to 38.3 µM; note: nearly all actives have a fitted effect of over 50% in size
Sequence (Q6W5P4 whole entry, looked up): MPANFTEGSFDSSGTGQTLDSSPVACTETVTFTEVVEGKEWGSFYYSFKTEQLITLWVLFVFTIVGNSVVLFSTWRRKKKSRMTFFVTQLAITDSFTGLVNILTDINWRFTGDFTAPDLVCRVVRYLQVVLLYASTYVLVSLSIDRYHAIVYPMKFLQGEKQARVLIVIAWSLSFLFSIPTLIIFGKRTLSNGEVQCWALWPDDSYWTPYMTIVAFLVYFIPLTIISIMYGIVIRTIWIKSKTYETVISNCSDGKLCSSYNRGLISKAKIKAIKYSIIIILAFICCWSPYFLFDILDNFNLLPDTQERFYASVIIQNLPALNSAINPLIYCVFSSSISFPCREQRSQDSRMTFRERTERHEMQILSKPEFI
Excerpt: NIH Chemical Genomics Center [NCGC] NIH Molecular Libraries Probe Production centers Network [MLPCN] MLPCN Grant: X01-DA026210-01 Assay Submitter (PI): Heilig, Markus Alexander NCGC Assay Overview: Neuropeptide S receptor (NPSR), previously known as GPR154, is a recently de-orphanized G protein coupled receptor. Its endogenous ligand is the 20 amino acids peptide Neuropeptide S (NPS). […] NPS and its receptor are found in various tissues. Specifically they are highly expressed in brain areas that have been implicated in modulation of arousal, stress and anxiety. Central administration of NPS in mice produces an unusual profile of activity by inducing wakefulness and arousal, while at the same time suppressing anxiety. Therefore, NPSR may represent a novel drug target for the treatment of sleep and anxiety disorders. To identify NPSR antagonists, we developed a cell-based cAMP assay. NPS can stimulate the production of cAMP in Chinese hamster ovary cells stably expressing NPS receptor. This change in intracellular cAMP level can be detected by a homogeneous LANCE cAMP assay based on the TR-FRET (time resolved fluorescence resonance energy transfer) between a europium-labeled cAMP tracer complex and a cAMP-specific antibody labeled with Alexa Fluor 647. The europium-labeled cAMP tracer complex is formed by the tight interaction between Biotin-cAMP (b-cAMP) and streptavidin labeled with Europium-W8044 chelate (Eu-SA). Light pulse at 320 nm excites the europium of the cAMP tracer and the energy emitted is transferred to the Alexa molecule bound to the cAMP antibody, generating a TR-FRET signal at 665 nm. Residual energy from the europium will produce a light at 620 nm. The native unlabeled cAMP from cell lysates competes with the europium-cAMP tracer for antibody binding and reversely reduces the emission signal of Alexa by interrupting FRET between the two labeled molecules. Both emission signals from the FRET donor (620 nm) and the acceptor (665 nm) can be detected by a plate reader in the TRF mode. Expression of result in fluorescence ratio (665 nm/620 nm) helps to normalize differences due to cell density and reagent dispensing. This assay was successfully optimized to a 1536-well plate format.
NCGC Assay Protocol Summary: A Chinese hamster ovary (CHO) cell line stably expressing the NPS receptor (CHO-NPSR) was obtained from Dr. Heilig lab at NIAAA and maintained in F-12 Kaighn's media (Invitrogen, Carlsbad, CA, 21127) supplemented with 10 % FBS, 100 units/ml penicillin, 100 ug/ml streptomycin and 250 ug/ml geneticin at 37C, 5% CO2 in a humidified atmosphere. Before the assay, aliquots of cells were frozen and stored at -135C. The assay was performed in 1536-well format. Data are reported for both the ratio of the two emission wavelengths, and also for the component 'donor' channel, Em2=620. Data were normalized to the controls for basal activity (DMSO only) and 100% inhibition (No NPS control). IC50 values were determined from concentration-response data modeled with the standard Hill equation. NPS 1536-well assay protocol: (1) Fresh or frozen CHO-NPSR cells were suspended in F-12 Kaighn's media supplemented with 10 % FBS, 100 units/ml penicillin and 100 ug/ml streptomycin. Cells were plated at 4 ul/well (1200 cells) to white, tissue culture treated 1536-well plates, and then cultured at 37C, 5 % CO2 for 16 to 30 hours. (2) Add 23 nl/well of compound in DMSO solution. The final titration for each compound was between 0.6 nM and 46 uM. (3) Add 1 ul of stimulation reagent (1X HBSS buffer, 5 mM HEPES, 0.1% BSA, 500 uM RO-201724 (Sigma-Aldrich, B8279), 1.5% Alexa 647-labeled anti-cAMP antibody (from Perkin Elmer), 100 nM NPS) (4) Incubation at 37C, 5 % CO2 for 60 min. (5) Add 1 ul/well detection reagent. Detection reagent was prepared by adding biotin labeled cAMP (4%), streptavidin labeled with Europium-W8044 chelate (1.33%) and TritonX-100 (1%) to detection buffer. […]
Potency is the fitted concentration of half-maximal effect.

Row | SMILES | Potency
1 | CCCCCCCCCCCCn1ccc(=N)cc1 | 6.31 µM (active)
2 | Cc1cccc(N2C(=O)NC(=O)/C(=C\c3cnn(-c4ccccc4)c3)C2=O)c1 | 10 µM (active)
3 | O=c1[nH]c(CN2CC=C(c3ccccc3)CC2)nc2scc(-c3cccs3)c12 | inactive
4 | C/C=C/CC1(CC)C(=O)NC(=S)NC1=O | inactive
5 | CNC(=O)Nc1ccc(C(O)(C(=O)OC)C(F)(F)F)cc1 (stereo not given) | inactive
6 | CN(C)CC1CCCCC1=O (stereo not given) | inactive
7 | CC1=C2C(=O)C3C(CC=C4CC(OC5OC(O)C(O)C(O)C5CO)CCC43C)C2CCC12OC1CC(C)CNC1C2C (stereo not given) | inactive
8 | CC(=O)Cc1ccc(OC(C)C)cc1 | inactive
9 | COc1ccc(-n2c(O)c(C(C)=Nc3ccc4c(c3)CCC4)c(=O)[nH]c2=O)cc1 | inactive
10 | Fc1ccc(C2N3CCCN23)cc1 (stereo not given) | inactive
11 | CC(=O)Oc1ccccc1C(=O)Nc1ncc([N+](=O)[O-])s1 | 3.16 µM (active)
12 | CCC(C)n1c(O)c(/C=N/Nc2nc3c(c(=O)n(C)c(=O)n3C)n2C)c(=O)[nH]c1=S (stereo not given) | inactive
13 | CCOc1cccc(=NC2CCCCC2)c2c(C)[nH]c(C)c12 | 6.31 µM (active)
14 | CC1C2Cn3c(nc4ccccc43)C1N(C)O2 (stereo not given) | inactive
15 | COc1cccc(N2C(=O)NC(=O)/C(=C\c3ccc([N+](=O)[O-])s3)C2=O)c1 | inactive
16 | O=c1[nH]c(=O)n(-c2ccc(F)cc2)c(O)c1C=NCCN1CCCCC1 | inactive
17 | O=C1CC(=O)N(Cc2ccccc2)C(=O)N1CCCCCCN1C(=O)CC(=O)N(Cc2ccccc2)C1=O | inactive
18 | O=C1NC(=O)N(c2ccc(F)cc2)C(=O)/C1=C/c1ccc2c(c1)CCCN2Cc1ccccc1 | inactive
19 | CCN1CC2C3CCC(C)(O3)C2C1 (stereo not given) | inactive
20 | COc1cccc(CN2CCCC(C(=O)c3ccccc3SC)C2)c1O (stereo not given) | inactive
